Data as given in PubChem BioAssay (NCI).
Where “and” joins values, the source holds several entries; their conditions need not be identical. Equal values may be shown once. Compounds without any hit were thinned out: in the full panel of roughly 83,000, 20% have a hit.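 Note: values are percent growth. 100 is the growth of untreated cells, values between 100 and 0 indicate rising inhibition; between -100 and 0 indicates cell death.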 Calls of active or inactive are those of the source. Rule for the calls: active = growth percent below 10; inactive = the rest.

Tests used:
Assay in all cases: NCI-60 one-dose screen, 48 h (100 = growth as untreated, 0 = no growth, -100 = all killed)
SR leukemia = conditions: 10 µM unless noted
RPMI-8226 leukemia = conditions: 10 µM unless noted
OVCAR-8 ovarian = conditions: 10 µM unless noted
OVCAR-5 ovarian = conditions: 10 µM unless noted
OVCAR-4 ovarian = conditions: 10 µM unless noted
SK-OV-3 ovarian = conditions: 10 µM unless noted
IGROV1 ovarian = conditions: 10 µM unless noted
HS 578T breast = conditions: 10 µM unless noted
NCI/ADR-RES ovarian = conditions: 10 µM unless noted
T-47D breast = conditions: 10 µM unless noted
BT-549 breast = conditions: 10 µM unless noted
MDA-MB-435 melanoma = conditions: 10 µM unless noted
SW-620 colon = conditions: 10 µM unless noted
MCF7 breast = test system: MCF7 breast
HCT-116 colon = conditions: 10 µM unless noted
HCC-2998 colon = conditions: 10 µM unless noted
OVCAR-3 ovarian = conditions: 10 µM unless noted
KM12 colon = conditions: 10 µM unless noted

Measured: growth

Oc1ccc(Cc2ccccc2Cl)c(O)c1
inactive: SR leukemia 95.7% | RPMI-8226 leukemia 87.5% | OVCAR-8 ovarian 104% | OVCAR-5 ovarian 97.3% | OVCAR-4 ovarian 93.6% | SK-OV-3 ovarian 104% | IGROV1 ovarian 94.7% | HS 578T breast 94.4% | NCI/ADR-RES ovarian 91.5% | T-47D breast 83.9% | BT-549 breast 99.2% | MDA-MB-435 melanoma 107% | SW-620 colon 97.1% | MCF7 breast; 10 µM unless noted 119% | HCT-116 colon 96.6% | HCC-2998 colon 91.3%

CC1CCC2(C(=O)O)CCC3(C)C(=CCC4C5(C)CCC(O)C(C)(C)C5CCC43C)C2C1C (stereo not drawn)
-29% (active) and 91.4% (inactive): HCC-2998 colon
active: MCF7 breast; 100 µM -56.5% and -70%
6.37% (active) and 85.7% (inactive): HCT-116 colon
inactive: SR leukemia 39.3% and 46.8% | RPMI-8226 leukemia 48.5% and 83.4% | OVCAR-8 ovarian 93.3% | OVCAR-4 ovarian 59.3% and 84.2% | SK-OV-3 ovarian 91.6% and 104% | IGROV1 ovarian 96.7% and 105% | OVCAR-3 ovarian 56% and 101% | NCI/ADR-RES ovarian 16.5% and 97.3% | T-47D breast 49% and 77.2% | BT-549 breast 263% and 102% | MDA-MB-435 melanoma 59.8% and 103% | SW-620 colon 15.2% and 98.2% | MCF7 breast; 10 µM 84.3% and 93.3%
-8.77% (active) and 87.9% (inactive): OVCAR-5 ovarian

NC(=O)NCCCC(N)C(=O)O (stereo not drawn)
inactive: SR leukemia 84% | RPMI-8226 leukemia 96.5% | OVCAR-8 ovarian 98% | OVCAR-5 ovarian 113% | OVCAR-4 ovarian 112% | SK-OV-3 ovarian 100% | IGROV1 ovarian 91.5% | OVCAR-3 ovarian 106% | HS 578T breast 106% | NCI/ADR-RES ovarian 102% | T-47D breast 88.4% | BT-549 breast 95.7% | MDA-MB-435 melanoma 107% | SW-620 colon 107% | MCF7 breast; 10 µM unless noted 101% | HCT-116 colon 104% | HCC-2998 colon 110% | KM12 colon 101%

CC1=C/C(O)CC(=O)Cc2nc(co2)C(=O)N2CCC=C2C(=O)OC(C(C)C)C(C)/C=C\C(=O)NC/C=C\1 (stereo not drawn)
inactive: SR leukemia 17.9% | RPMI-8226 leukemia 60.7% | OVCAR-8 ovarian 74% | OVCAR-5 ovarian 94.8% | OVCAR-4 ovarian 78.5% | SK-OV-3 ovarian 119% | OVCAR-3 ovarian 85% | NCI/ADR-RES ovarian 109% | T-47D breast 89.4% | MDA-MB-435 melanoma 81.2% | SW-620 colon 59.9% | MCF7 breast; 10 µM unless noted 71.8% | HCT-116 colon 34.3% | HCC-2998 colon 118%
active: IGROV1 ovarian 3.64%

c1ccc2c(c1)OC1OC2Oc2ccccc21
inactive: SR leukemia 76.1% | RPMI-8226 leukemia 106% | OVCAR-8 ovarian 104% | OVCAR-5 ovarian 103% | OVCAR-4 ovarian 105% | SK-OV-3 ovarian 102% | IGROV1 ovarian 97% | OVCAR-3 ovarian 101% | NCI/ADR-RES ovarian 95.7% | T-47D breast 100% | BT-549 breast 93.2% | MDA-MB-435 melanoma 115% | SW-620 colon 96.9% | MCF7 breast; 10 µM unless noted 107% | HCT-116 colon 113% | HCC-2998 colon 105% | KM12 colon 87.3%

O=C1c2c(O)ccc(O)c2C(=O)c2c(NCCNCCO)ccc(NCCNCCO)c21
active: RPMI-8226 leukemia -21.8% and -30.9% | OVCAR-8 ovarian -41.6% | OVCAR-5 ovarian -15.1% and -78.6% | OVCAR-4 ovarian -39.7% | SK-OV-3 ovarian -23.4% and -35.4% | IGROV1 ovarian -10.4% and -56.7% | OVCAR-3 ovarian -50.5% and -31.7% | HS 578T breast -22.8% | T-47D breast -24% and -46.9% | BT-549 breast -46.2% and -85.9% | MDA-MB-435 melanoma -89.9% and -94.9% | SW-620 colon -30.8% and -81.8% | MCF7 breast; 10 µM unless noted -42% | HCT-116 colon -20.2% and -44.9% | HCC-2998 colon -88.5%
39.1% (inactive) and -9.1% (active): NCI/ADR-RES ovarian

c1ccc(-c2nc3ccccc3s2)cc1
inactive: SR leukemia 103% | OVCAR-8 ovarian 88.3% | OVCAR-5 ovarian 84.1% | OVCAR-4 ovarian 101% | IGROV1 ovarian 75.4% | OVCAR-3 ovarian 105% | NCI/ADR-RES ovarian 96.1% | BT-549 breast 96.8% | MDA-MB-435 melanoma 110% | SW-620 colon 93.6% | MCF7 breast; 10 µM unless noted 80.3% | HCT-116 colon 97.3% | HCC-2998 colon 97.2%

O=C(Cc1ccccc1)c1ccc(O)c(Cl)c1
active: RPMI-8226 leukemia -6.77%
inactive: OVCAR-8 ovarian 43.4% | OVCAR-5 ovarian 65.6% | OVCAR-4 ovarian 63.5% | SK-OV-3 ovarian 101% | IGROV1 ovarian 60.4% | OVCAR-3 ovarian 12.4% | HS 578T breast 37.4% | NCI/ADR-RES ovarian 28.5% | T-47D breast 43.9% | BT-549 breast 45.3% | MDA-MB-435 melanoma 41.3% | SW-620 colon 22.1% | MCF7 breast; 10 µM unless noted 20.4% | HCT-116 colon 27% | HCC-2998 colon 43.4%
